ChEMBL document CHEMBL3988442, “University of Dundee, Small-Polar-MMV Screening Library” (2021)
Hit rate of the full screen: of about 48,000 compounds, about 13,000 (27%) showed an effect of 50% or more. This is one part of the list.

test system: Wolbachia pipientis; assay: Anti-Wolbachia Cell-Based Screen; type: functional; set-up: scale not given: in the data most compounds retested in dose-response had high values; settings: 5 µM

Structure (SMILES)	Percent Effect [%]
CC(C(=O)NCc1cccc(N2CCCC2=O)c1)S(C)(=O)=O (configuration not stated)	-9.157
COc1ccc(Cc2ncc3c(n2)CN(C(=O)CCO)C3)cc1	-39.39
CC(C)Cn1c2c(ccc1=O)CC(NC(=O)c1ccsc1)CC2 (configuration not stated)	-16.59
O=C(O)C1(Oc2cccc(F)c2)CCN(c2ccncc2)CC1	-29.88
CCOCc1cnc2n1CCN(C(=O)Cc1cccs1)C2C (configuration not stated)	1.059
CN(C)C(=O)C1CCC2(CCN(C(=O)Nc3cccc(F)c3)CC2)O1 (configuration not stated)	98.46
CN(C(=O)COCc1ccccc1)C1CCN(CC2CCOC2)CC1 (configuration not stated)	-14.42
C=C(C)CN1CCC(NC(=O)NCCc2ccccc2OC)CC1	1.808
CS(=O)(=O)N1C[C@@H]2COC[C@@H](CC(=O)N3CCCCO3)[C@@H]2C1	-9.378
Cc1cnc(CN2CCC(N(C)Cc3nnc(C)n3C)C2)cn1 (configuration not stated)	0.1518
Cc1ccc2c(n1)N(CCN(C)C)CCN(C(=O)c1ccco1)C2	15.51
Cc1noc([C@@]23CCO[C@@H]2CCN(C(=O)c2sccc2C)C3)n1	-13.91
Cc1ccc2c(n1)N(CCn1cccn1)CCN(C1CCOCC1)C2.O=C(O)C(F)(F)F.O=C(O)C(F)(F)F	93.94
O=C(Cn1ccc2ncccc2c1=O)N1CCCCC1	-19.73
CCN(Cc1c(F)cccc1F)C(=O)c1ccncc1O	-5.979
O=C(NC1CC1)N1CCOCC2(C1)CN(c1ccccc1)C(=O)CO2 (configuration not stated)	106.4
Cn1cc(CN2CCc3nc4sccc4c(=O)n3CC2)cn1	107.2
COc1cc2ccn(CCS(C)(=O)=O)c(=O)c2cc1F	3.704
Cn1ccc(C(=O)NC2CCN(c3ncccn3)CC2)cc1=O	3.49
Cc1ccc(OCC(O)CN2CCC(Cn3cc(C)cn3)CC2)cc1 (configuration not stated)	122.4
CC(=O)NCc1cccc(-n2ccnc2-c2cccc(C(=O)O)c2)c1	-20.57
C=C(C)COc1ccccc1NC(=O)N1CCOCC(CO)C1 (configuration not stated)	-7.017
CCc1ccc(C(C)NC(=O)c2ccc(CS(C)(=O)=O)o2)cc1 (configuration not stated)	-17.56
COc1cccc(Nc2nc(C3CCCNC3)c3ccccn23)c1.Cl (configuration not stated)	104.7

Structure (SMILES)	Percent Effect [%]
COc1c(CNC2(c3noc(C)n3)CCC2)c(C)nn1C.Cl	-0.07917
CC(C)(C)C(=O)N1CCN(CCOc2cccc(C#N)c2)CC1	23.12
Cc1cccc(CN2CCc3[nH]nc(C(=O)N4CCNC(=O)C4)c3C2)n1.O=C(O)C(F)(F)F	-67.35
CC(C)C(=O)N1CCC(NCc2c(C(C)C)nn(C)c2N(C)C)CC1	-18.23
O=C(c1cc(C2CC2)on1)N1CC[C@]2(C[C@H](Oc3cccnc3)CO2)C1	-8.078
CCc1nc(NC(=O)NCCc2cccc(C)n2)nn1C	-4.482
O=C(NCCCN1CCOCC1)c1ccn(-c2ccc3ccccn23)n1.O=C(O)C(F)(F)F	-6.828
O=C(c1ccnc(-n2ccnc2)c1)N1CCCC(n2ccnc2)C1 (configuration not stated)	100.2
CC1CN(Cc2noc(C3CC3)n2)CCN1Cc1nccn1C (configuration not stated)	-7.382
CC(NC(=O)N(C)Cc1ccncc1)c1cn(-c2ccccc2)nn1 (configuration not stated)	-5.138
O=C(Nc1cccc2ccccc12)N1CCC(N2CCSCC2)CC1	-0.7759
COc1cc(CCC(=O)N2CCC(c3cc4nccnc4[nH]3)CC2)on1	109.8
N#Cc1ccccc1CN1CCC(c2nccn2CC2CCC2)CC1	43.99
CN(Cc1ccncn1)C(=O)C1(Oc2ccc(Cl)cc2)CCNCC1	-1.2
O=C(c1cnccn1)N1CCC2(CC1)C(=O)NCC2c1ccccc1 (configuration not stated)	-11.37
O=C(NCc1cnn2cccnc12)c1cccc(CC2CCNCC2)c1	4.069
CCc1cn[nH]c1C1CCCN(C(=O)c2noc(C)c2COC)C1 (configuration not stated)	-6.588
O=C(N[C@@H]1CN(Cc2ccccc2)C[C@@H]2CCCO[C@@H]21)C1CC1.O=C(O)C(F)(F)F	-2.249
Cc1ccccc1N1CCCN(CC2(O)CCCNC2)CC1 (configuration not stated)	-10.43
O=C(c1ccco1)N1CCC2(CCCN(c3ncc(F)cn3)C2)C1 (configuration not stated)	95.74
CN(c1cccnn1)[C@@H]1CC[C@@H]2CN(Cc3cccc(C(=O)O)c3)C[C@@H]21	111.9
O=C(Nc1ccccc1)N1C[C@H]2C[C@H](C(=O)N3CCCC3)[C@@H](C1)O2	100.5
CN1CCC(CN(C)S(=O)(=O)CC2CCCCC2)CC1	-3.898
CN1CC(C(=O)N2CCC(Oc3ccccc3Cl)CC2)CC1=O (configuration not stated)	1.662

Structure (SMILES)	Percent Effect [%]
CS(=O)(=O)NC1CCc2[nH]c(=O)ccc2C1 (configuration not stated)	99.95
CNC(=O)[C@@H]1[C@@H](c2ccccc2)CN2CCN(Cc3cccs3)C[C@H]12	88.53
O=C(c1ccncc1Cl)N1CCN(Cc2ccco2)C(CCO)C1 (configuration not stated)	-0.1352
CC(=O)NCCNC(=O)CNC1CCCN(c2ccc(C)nn2)C1 (configuration not stated)	88.86
CCOCC1CN(C(=O)CC2=CCCCC2)Cc2nnn(C)c21 (configuration not stated)	41.96
Cc1ncsc1C(=O)OCCN1CCCCCC1=O	115.8
Cc1noc(C2CCN(c3oc(C)nc3C#N)CC2)n1	-7.205
Cc1ccnc(CC(C)N(C)c2cc(CN)nc(C)n2)c1 (configuration not stated)	-4.516
COCCC1(C(=O)O)CCCN(CCc2ccccc2)C1 (configuration not stated)	-4.304
Cc1noc(CCNC(=O)C2CSCN2C(=O)C2CCCC2)n1 (configuration not stated)	1.723
Cc1cc(C#N)ccc1S(=O)(=O)N1CCN(C)Cc2ccccc21	3.182
COc1cccc(-c2ncc(CN3CC[C@H](CO)[C@@H](O)C3)s2)c1	10.62
CCc1ccc(S(=O)(=O)N2CCCn3ncnc32)s1	83.72
CCOc1ccc(C#N)cc1NCC(=O)OC	115.5
CCCS(=O)(=O)N1Cc2ccnn2CC(c2nc(C)no2)C1.O=C(O)C(F)(F)F (configuration not stated)	-10.4
CN(Cc1nc(CC2CC2)no1)CC1COc2ccccc2O1 (configuration not stated)	-4.512
c1cnc(N2CCC(C3CCN(CCCn4cccn4)C3)CC2)nc1 (configuration not stated)	5.409
Cl.Cl.c1csc(N2[C@H](Cn3cncn3)C[C@@H]3CNCC[C@@H]32)n1	3.496
CN1CCC(C(=O)NCCC2CN(c3cnn(C)c(=O)c3)CCO2)CC1 (configuration not stated)	98.07
CN(C)C(=O)C1CN(Cc2ccsc2)CCN(S(C)(=O)=O)C1 (configuration not stated)	92.25
Cc1nn(C)cc1-c1ccnc(N(C)Cc2cccs2)n1	-35.4
Cc1ccc2nc(C(=O)N3C[C@@H](C(=O)O)[C@H](c4cccnc4)C3)cn2c1	96.84
O=C(CCN1CCCC1)N1CC[C@@H](c2ccc3ccccc3c2)[C@H](O)C1	-4.226
CN1C(=O)[C@H](OC(N)=O)[C@@H](C(=O)Nc2ccccc2)C12CCNCC2	104.3
